Measurements reported in PubChem BioAssay (NCATS).
A number with no mark means an inactive call. Records with an inconclusive call do not appear. Activity calls are given as the source filed them. Calls come from the whole dose curve; as a rule, active = well fitted inhibition curve with a large enough effect; inconclusive = small, poorly fitted or top-dose-only effect; inactive = flat fitted curve, though single readings scatter.

Target: Ubiquitin carboxyl-terminal hydrolase 1 (Homo sapiens) (UniProt O94782)
Experiment: Inhibitors of USP1/UAF1: Pilot qHTS (AID 504865); note: nearly all actives have a fitted effect of over 35% in size; note: potency is the fitted concentration of half-maximal effect;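 for activity change, negative = inhibition: rhodamine fluorescence freed from ubiquitin-rhodamine substrate followed over time; top concentration of the series differs between compounds; % is set by controls: 0 for no effect and ±100 for the full control effect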
Details: purified USP1/UAF1, Ub-rhodamine cleavage fluorescence; series mostly up to 114 µM; activity change, negative = inhibition: at the top concentration
Procedure, shortened: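 USP1/UAF1 complex (1nM) preincubated with compound 15 min at room temperature, then Ub-Rho substrate (150nM final) added. Fluorescence read kinetically at 480/540 nm, 6 reads every 60 seconds. Buffer: 50mM HEPES pH 7.8, 0.5mM EDTA, 0.1 mg/ml BSA, 1mM TCEP, 0.01% Tween-20.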

Chain of Ubiquitin carboxyl-terminal hydrolase 1 (Homo sapiens) (O94782 whole entry, looked up): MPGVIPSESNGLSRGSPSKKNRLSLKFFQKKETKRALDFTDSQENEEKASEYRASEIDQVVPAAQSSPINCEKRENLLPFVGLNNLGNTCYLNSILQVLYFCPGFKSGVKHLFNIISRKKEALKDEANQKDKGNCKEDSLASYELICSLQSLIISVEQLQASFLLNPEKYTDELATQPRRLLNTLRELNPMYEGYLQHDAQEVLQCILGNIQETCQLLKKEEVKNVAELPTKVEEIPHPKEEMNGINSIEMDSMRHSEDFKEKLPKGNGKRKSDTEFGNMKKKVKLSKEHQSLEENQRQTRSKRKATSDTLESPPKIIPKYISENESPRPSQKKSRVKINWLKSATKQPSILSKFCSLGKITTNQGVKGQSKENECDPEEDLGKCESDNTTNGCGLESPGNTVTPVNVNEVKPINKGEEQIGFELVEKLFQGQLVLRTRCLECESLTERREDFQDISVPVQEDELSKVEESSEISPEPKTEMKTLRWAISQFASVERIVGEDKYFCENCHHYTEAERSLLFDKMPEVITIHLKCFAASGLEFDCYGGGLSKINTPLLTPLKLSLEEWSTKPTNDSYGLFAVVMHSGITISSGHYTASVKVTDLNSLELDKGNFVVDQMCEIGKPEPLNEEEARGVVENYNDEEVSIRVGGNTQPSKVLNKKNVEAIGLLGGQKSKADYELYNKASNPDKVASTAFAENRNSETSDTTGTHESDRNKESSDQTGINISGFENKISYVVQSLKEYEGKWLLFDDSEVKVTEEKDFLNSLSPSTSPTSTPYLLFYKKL

Compound | Potency | activity change, negative = inhibition
CC1COC2=C1C(=O)C(=O)c1c2ccc2c1CCCC2(C)C (stereo unspecified) | 79.4 µM (active) | 
CC1=CC(=O)c2c(O)cccc2C1=O | 17.8 µM (active) | 
CC(=O)N1CCN(c2ccc(OC[C@@H]3CO[C@@](Cn4ccnc4)(c4ccc(Cl)cc4Cl)O3)cc2)CC1 |  | -12.9% [at 54.9 µM]
C[C@]12CC[C@@H]3c4ccc(O)cc4C[C@@H](CCCCCCCCCS(=O)CCCC(F)(F)C(F)(F)F)C3[C@@H]1CC[C@@H]2O (stereo partly specified) |  | -9.1%
CC(C)n1c(/C=C\[C@@H](O)C[C@@H](O)CC(=O)O)c(-c2ccc(F)cc2)c2ccccc21 |  | -12.3% [at 54.9 µM]
COc1ccc2c(c1)CCC1[C@@H]2CCC2(C)[C@@H](NCCCCCCN3C(=O)C=CC3=O)CC[C@@H]12 (stereo partly specified) |  | -6.66%

Target: DNA dC->dU-editing enzyme APOBEC-3G (Homo sapiens) (UniProt Q9HC16)
Experiment: qHTS for inhibitors of Vif-A3G interactions: Validation (AID 588379); note: 0% is about no effect
Details: Vif-A3G protein interaction assay; series mostly up to 46.1 µM; activity change, negative = inhibition: at the top concentration
Procedure, shortened: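 Yellow fluorescence (Ex 488, Em 500-530) of Vif-coexpressing HeLa A3G-eYFP cells, scanned by Acumen cytometer, reports blocked A3G degradation. Cells plated at 700/well overnight at 37 deg C before compound addition, then a further overnight compound incubation at 37 deg C.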

Chain of DNA dC->dU-editing enzyme APOBEC-3G (Homo sapiens) (Q9HC16 whole entry, looked up): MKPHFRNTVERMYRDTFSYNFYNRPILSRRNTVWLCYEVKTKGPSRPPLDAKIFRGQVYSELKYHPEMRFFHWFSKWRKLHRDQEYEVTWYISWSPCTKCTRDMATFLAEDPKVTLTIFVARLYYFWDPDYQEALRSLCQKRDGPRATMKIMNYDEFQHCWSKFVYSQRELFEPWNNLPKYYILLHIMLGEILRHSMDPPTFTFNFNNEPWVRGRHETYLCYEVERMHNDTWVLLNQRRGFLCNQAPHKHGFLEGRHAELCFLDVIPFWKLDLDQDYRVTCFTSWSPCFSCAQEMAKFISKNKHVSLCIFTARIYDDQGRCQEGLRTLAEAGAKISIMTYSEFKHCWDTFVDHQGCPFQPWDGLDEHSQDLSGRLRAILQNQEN

Compound | activity change, negative = inhibition [%]
COc1cc2c(cc1OC)-c1c(OC)c(OC)c(C=O)c3c1[C@H](C2)N(C)CC3 | -7.91
C[C@]12CCC3C(CC[C@]4(O)C[C@@H](O)CC[C@]34C=O)[C@@]1(O)CC[C@@H]2C1=CC(=O)OC1 (stereo partly specified) | -3.44
C/C=C1/C[C@@H](C)[C@](O)(CO)C(=O)OCC2=CCN3CC[C@@H](OC1=O)C23 (stereo partly specified) | -1.07
CC1(C)S[C@H]2[C@@H](N)C(=O)N2[C@H]1C(=O)O | 3.52
CC1=CC(=O)c2c(O)cccc2C1=O | -1.58
